Screening data: PubChem BioAssay, Sanford-Burnham Center for Chemical Genomics
A3A deaminase: inhibitors of human APOBEC3A DNA deaminase. P31941. recombinant A3A, FAM/TAMRA ssDNA deamination fluorescence. inhibition, % at 20 µM. 330,000 tested, 0.41% active. AID 493011;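 active = at least 40% inhibition at 20 µM here, with at most 30% in a related deaminase screen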;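 note: plate controls were A3A with DMSO for no effect and wells lacking A3A enzyme for full effect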
Target sequence (P31941 whole entry, looked up): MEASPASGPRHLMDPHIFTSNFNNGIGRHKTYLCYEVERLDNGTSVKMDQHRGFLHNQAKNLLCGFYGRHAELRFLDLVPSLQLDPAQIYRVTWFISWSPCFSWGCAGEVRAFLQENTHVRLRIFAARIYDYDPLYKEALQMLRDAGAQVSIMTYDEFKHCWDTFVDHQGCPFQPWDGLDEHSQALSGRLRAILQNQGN
APOBEC3G inh: inhibitors of human APOBEC3G DNA deaminase; Q9HC16; recombinant A3G, ssDNA deamination FAM/TAMRA fluorescence; inhibition, % at 20 µM; 330,000 tested, 0.28% active; AID 493012;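 active = inhibition of at least 40% at 20 µM, with no more than 30% in the related APOBEC3A deaminase screen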;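 note: plate controls were DMSO wells with A3G for no effect and wells lacking A3G enzyme for full effect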
Target sequence (Q9HC16 whole entry, looked up): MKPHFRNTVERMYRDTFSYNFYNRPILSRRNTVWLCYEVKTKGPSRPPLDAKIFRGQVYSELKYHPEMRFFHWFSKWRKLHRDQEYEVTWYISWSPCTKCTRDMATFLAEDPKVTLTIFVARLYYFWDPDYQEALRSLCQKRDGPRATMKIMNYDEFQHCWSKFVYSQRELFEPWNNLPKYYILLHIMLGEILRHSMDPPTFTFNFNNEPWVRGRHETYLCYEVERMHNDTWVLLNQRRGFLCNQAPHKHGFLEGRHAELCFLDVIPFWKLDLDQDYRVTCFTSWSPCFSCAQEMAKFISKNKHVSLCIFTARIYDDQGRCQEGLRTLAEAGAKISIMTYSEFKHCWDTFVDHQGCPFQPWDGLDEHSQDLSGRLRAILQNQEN
PfGluPho inh: PfG6PD (Plasmodium falciparum) enzyme inhibition; PfGluPho enzyme, NADPH resazurin-diaphorase fluorescence; inhibition, % at 20 µM; 350,000 tested, 0.78% active;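 active = inhibition reaching at least a set limit at 20 µM in the primary screen, cut at about 59% in these data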;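 note: 0% = DMSO wells with substrate and 100% = DMSO wells lacking glucose-6-phosphate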
NadD inh: blocks S. aureus nicotinate mononucleotide adenylyltransferase; purified NadD enzyme, colorimetric absorbance read-out; inhibition, % at 20 µM; 360,000 tested, 0.78% active; in the data active = inhibition above about 26%
H9c2 protect: myocardial damage modulation in H9c2 cells; H9c2 cardiomyocytes, H2O2 injury protection, ATPLite, 2 h; protection from H2O2 cell death, % at 20 µM; 360,000 tested, 0.63% active;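 active = compounds giving at least 50% protection of heart cells from peroxide-induced death in the single-dose screen, raw or plate-pattern-corrected value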;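 note: 0% = DMSO wells with peroxide and 100% = DMSO wells without peroxide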
H9c2 TAG inh: triacylglycerol accumulation inhibition | H9c2 cells, Nile Red lipid (TAG) fluorescence; cells loaded with 200 µM oleic acid | inhibition, % at 12.5 µM | 230,000 tested, 0.66% active | AID 651582;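 active = pattern-corrected inhibition of lipid staining of at least 50% with the nuclear-stain viability signal not falling by more than 50%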;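 note: 0% = DMSO wells and 100% = triacsin C control wells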
* hit, by the source's call; x = no result given. The list is not random: actives were taken first. Their share in the collection is about 2.9%.

SMILES	A3A deaminase	APOBEC3G inh	PfGluPho inh	NadD inh	H9c2 protect	H9c2 TAG inh
CCc1[nH]nc(C(=O)NC2CCCN(Cc3ccccc3F)C2)c1C (stereo not drawn)	-4.2	-7.3	11.8	-2.8	-2.8	x
CCOc1ccc(-n2c(C)cc(C(=O)CCl)c2C)cc1	1.2	3.6	8.3	-4.3	-11.9	59.0*
O=C1c2ccc3c4c(ccc(c24)C(=O)N1c1cccc(O)c1)C(=O)N(c1cccc(O)c1)C3=O	8.0	5.6	9.5	-6.7	-2.3	67.9*
Cc1cccc(C(=O)N/N=C2\CS(=O)(=O)N(C)c3ccsc32)c1	-1.1	-7.5	-13.6	0.8	63.6*	12.6
O=c1cc2oc3cc(O)c(O)cc3c(-c3ccccc3O)c-2cc1O	x	x	12.6	45.7*	0.2	x
CC(C)(C)c1ccc(C(O)CCCN2CCC(C(O)(c3ccccc3)c3ccccc3)CC2)cc1 (stereo not drawn)	2.7	-4.2	7.0	6.2	-43.9	62.5*
COCCn1c(C)cc(C2=NNC(=NC3CC3)SC2)c1C	0.2	-2.5	39.2	1.9	-22.0	7.0
O=C1c2ccccc2NC(c2ccc(-c3ccccc3F)o2)N1O (stereo not drawn)	-4.6	-8.6	-9.1	2.7	47.2	14.2
COC(=O)c1cccc(Nc2nc(-c3cccnc3)nc3ccccc23)c1	0.0	-5.6	6.6	3.4	51.2*	32.0
CC(=O)n1cc(N(C(=O)CCl)c2ccc(Cl)cc2)c2ccccc21	-4.6	-9.6	-0.8	-7.8	-8.7	67.0*
O=C1NC[C@H](CCCCN2C[C@H](Cc3ccc(O)cc3)N(CCC3CCCCC3)C(=O)C2=O)N(CCC2CCCCC2)C1=O	x	x	x	22.8	x	x
O=C(Cn1cnc2c(nnn2-c2cccc(Cl)c2)c1=O)NCc1ccccc1	6.6	4.5	-6.8	0.4	-5.7	-0.4
O=C(O)CN1C(=O)/C(=C\c2cccc(OCc3ccc(Cl)cc3Cl)c2)SC1=S	5.5	-3.1	-43.9	30.3*	3.7	-4.5
CC1CCC(C(C)C)C(OCC(O)CN2CCCC(C)C2)C1 (stereo not drawn)	1.9	-6.6	-7.0	-10.6	-8.2	10.1
CCCN(CC(=O)Nc1ccccc1C)C(=O)Cc1n[nH]c(=O)c2ccccc12	0.8	-6.4	10.4	2.9	59.7*	9.7
Cc1ccc(C(=O)Nc2cccc(S(=O)(=O)N3CCCCC3)c2)cc1[N+](=O)[O-]	5.9	-1.4	17.5	3.3	-13.0	1.9
O=C(NC(CO)C(=O)OCc1ccccc1)OCc1ccccc1 (stereo not drawn)	-3.5	-1.7	12.5	-4.4	-6.7	0.4
CC(=O)Nc1cccc(Oc2nc(-c3ccccn3)nc3ccccc23)c1	3.3	-3.4	17.2	1.7	-2.8	23.6
CCN(CC)C(=O)[C@H]1C[C@H](CC(=O)NC/C=C(\C)CCC=C(C)C)C(=O)N2CCc3c([nH]c4cc(-c5ccco5)ccc34)[C@]12C	4.2	2.2	33.6	27.0	-15.6	5.2
Cn1c(=O)c2c(nc(SCCN3CCOCC3)n2Cc2ccc(Cl)cc2)n(C)c1=O	x	x	-3.0	3.2	64.1*	11.9
O=c1[nH]c2ccccc2c2cn(-c3ccccc3)nc12	-3.4	-5.8	64.1*	0.7	-10.5	x
COC(=O)c1cccc(Nc2nc(-c3ccncc3)nc3ccccc23)c1	0.9	4.8	6.4	3.0	40.2	x
O=C(N/N=C/c1ccc(-c2ccc(S(=O)(=O)Nc3ncccn3)cc2)o1)c1cc2ccccc2cc1O	21.3	38.5	-52.6	81.3*	10.9	x
CCOc1cc(/C=C2\C(=N)N3N=C(C)SC3=NC2=O)ccc1OCCOc1cccc(OC)c1	2.9	0.0	6.9	44.5*	-5.5	x
COc1cc(O)c(C=NN2C(=O)CSC2=S)c(OC)c1	x	x	28.8	22.0	62.3*	-9.8
SMILES	A3A deaminase	APOBEC3G inh	PfGluPho inh	NadD inh	H9c2 protect	H9c2 TAG inh
COc1ccc(CNC(=O)CN(c2ccc(C)cc2)S(=O)(=O)c2c(C)nn(C)c2C)cc1	-3.3	-2.7	-0.6	-11.1	-1.0	x
O=C(/C=C/c1cccc(Cl)c1Cl)OCC(=O)N1CCOCC1	2.3	-2.0	14.3	-5.8	0.5	-11.1
O=C(Cc1n[nH]c(=O)c2ccccc12)NCc1ccccn1	0.9	-0.8	-11.0	-0.6	54.1*	-9.3
O=c1[nH]c2ccccc2c2ccccc12	-0.5	-4.8	11.5	-1.6	71.2*	-10.4
CC(OC(=O)Cn1[nH]c(=O)c2ccccc2c1=O)C(=O)Nc1ccccc1[N+](=O)[O-] (stereo not drawn)	-3.6	-4.6	-4.3	-1.1	79.3*	-12.3
Cc1ccc(C(=O)c2no[n+]([O-])c2C(=O)c2ccc(C)cc2)cc1	-1.4	-3.7	39.5	2.4	-11.0	51.9*
OCCC1CN(Cc2cccn2-c2ncccn2)CCN1C1CCCC1 (stereo not drawn)	-0.6	-4.2	-12.1	-7.2	6.0	-4.5
O=C(CCC(=O)N1CCOCC1)c1ccc(F)cc1	0.8	-11.6	13.6	-0.5	1.6	1.2
COc1ccc(-c2cc(-c3nnc(COC(=O)c4ccncc4)o3)c3ccccc3n2)cc1OC	2.7	1.2	13.3	-6.0	78.9*	9.2
CCOC(=O)c1ccc(-c2ccc(C3Nc4ccccc4C(=O)N3O)o2)cc1 (stereo not drawn)	-4.0	-8.6	-40.2	7.4	59.3*	13.3
Cc1cc(-c2nn3c(-c4ccccc4)nnc3s2)c2ccccc2n1	10.8	27.5	55.9	0.2	64.3*	x
Cc1cccc(NS(=O)(=O)c2ccc(C)c(C(=O)NNC(=O)c3csc(N4CCOCC4)n3)c2)c1	x	x	14.2	12.9	-5.6	12.8
CC1=CC(=Nc2c(C)n(C)n(-c3ccccc3)c2=O)C=CC1=O	-3.8	14.5	x	x	x	x
COc1cccc(/C=N/NC(=O)CNC(=O)c2ccc3c(c2)OCCO3)c1O	7.7	1.7	-6.0	-2.7	65.8*	x
O=[N+]([O-])c1ccc(-c2nc(C(Cl)Cl)c3ccccc3n2)cc1	-3.1	-2.6	-1.1	1.3	-2.7	111.9*
COc1cccc(OCCOc2ccc(/C=C3\C(=N)N4N=C(S(C)(=O)=O)SC4=NC3=O)cc2OC)c1	x	x	-15.6	28.9	2.4	x
CCOC(=O)CNS(=O)(=O)c1cc(-c2n[nH]c(=O)c3ccccc23)ccc1C	x	x	12.1	3.9	60.6*	-4.7
Cc1ccc(NC(=O)N2C3CCCC2CC(NC(=O)C2CC2)C3)cc1 (stereo not drawn)	-1.6	-5.8	14.4	-6.2	0.1	x
COc1ccc(C2=NN(C(=O)CSc3ncccn3)C(c3ccc(C)cc3)C2)cc1 (stereo not drawn)	-0.6	-6.6	-5.2	-1.6	-3.1	-12.0
O=C(COc1ccc(Cl)cc1)NCc1n[nH]c(=O)c2ccccc12	-1.6	-7.4	5.0	-0.9	80.8*	4.3
